Measurements as given in PubChem BioAssay (NCI).
About 79,000 compounds went through this panel and 15% of them were active in at least one assay; those are over-represented in the sample as a whole. Activity calls are given as the source filed them. Cut-off read from the data, not from the text of the source: active = growth inhibition above about 70%; inactive = the rest.

Legend:
[1] = NCI Yeast Anticancer Drug Screen. Data for the sgs1 strain (AID 173);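 note: 0% = growth of vehicle-only control cultures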; conditions: S. cerevisiae sgs1 mutant, hits give high values
Procedure, shortened: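 Treat defined-mutant yeast with compound; measure growth; calculate inhibition relative to vehicle-treated cells.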

[2] = NCI Yeast Anticancer Drug Screen. Data for the mlh1 rad18 strain (AID 175); conditions: S. cerevisiae mlh1 rad18 strain growth inhibition, hits give high values
Procedure, shortened: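 Test agents were incubated with a yeast strain of defined genotype (DNA damage repair defect). Inhibition of growth was derived by comparison with vehicle-exposed cultures.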

[3] = NCI Yeast Anticancer Drug Screen. Data for the rad18 strain (AID 177); conditions: S. cerevisiae rad18 mutant growth inhibition, hits give high values
Procedure, shortened: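 A genetically defined yeast mutant impaired in DNA damage repair was treated with test compounds, then its growth was measured against cultures receiving vehicle alone.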

[4] = NCI Yeast Anticancer Drug Screen. Data for the wt1 strain (AID 149);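 note: 0% = growth of vehicle-treated wt1 cultures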; conditions: S. cerevisiae wt1 strain (SPY 50644) growth inhibition, hits give high values
Procedure, shortened: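 Compounds are added to wt1 yeast cultures. Growth is then measured. Inhibition is expressed relative to vehicle-treated controls.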

[5] = NCI Yeast Anticancer Drug Screen. Data for the rad50EPP+ strain (AID 151);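 note: 0% = growth of vehicle-treated control cultures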; conditions: S. cerevisiae rad50 mutant strain, hits give high values
Procedure, shortened: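 Exposing the rad50EPP+ strain to each compound, growth was compared with vehicle-only cultures to give inhibition.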

[6] = NCI Yeast Anticancer Drug Screen. Data for the mgt1 strain (AID 153); conditions: S. cerevisiae mgt1 mutant growth inhibition, hits give high values
Procedure, shortened: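 Genetically defined yeast (mgt1) treated with compound; inhibition of growth expressed against vehicle-treated controls.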

[7] = NCI Yeast Anticancer Drug Screen. Data for the rad50 strain (AID 155);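 note: 0% = growth of vehicle-only cultures of the same strain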; conditions: S. cerevisiae rad50 strain growth inhibition, hits give high values
Procedure, shortened: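 Inhibition values express reduced yeast growth in compound-treated cultures relative to vehicle-treated controls.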

[8] = NCI Yeast Anticancer Drug Screen. Data for the mec2-1 strain (AID 157); conditions: S. cerevisiae mec2-1 strain, hits give high values
Procedure, shortened: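 Readout is yeast growth inhibition, normalised to vehicle-treated controls, in the mec2-1 strain exposed to compound.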

[9] = NCI Yeast Anticancer Drug Screen. Data for the rad14 strain (AID 159);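 note: 0% = growth of vehicle-treated control cultures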; conditions: S. cerevisiae rad14 strain growth inhibition, hits give high values
Procedure, shortened: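 A mutant yeast strain defective in DNA damage repair is treated with compound; inhibition of its growth is scored against untreated, vehicle-exposed cultures.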

[10] = NCI Yeast Anticancer Drug Screen. Data for the sgs1 mgt1 strain (AID 161);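 note: 0% = growth of cultures given vehicle only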; conditions: S. cerevisiae sgs1 mgt1 strain, hits give high values
Procedure, shortened: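 This yeast growth screen uses a strain with defined DNA-repair lesions; compound-treated growth is compared with vehicle-treated growth.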

[11] = NCI Yeast Anticancer Drug Screen. Data for the CLN2oe strain (AID 163);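 note: 0% = growth of vehicle-only control cultures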; conditions: S. cerevisiae CLN2oe strain, hits give high values
Procedure, shortened: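 Values reflect how much compound exposure reduced yeast growth, referenced to vehicle-exposed cells. Assay organism is a strain with a defined genetic change affecting cell-cycle control.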

[12] = NCI Yeast Anticancer Drug Screen. Data for the cln2 rad14 strain (AID 165);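 note: 0% = growth equal to vehicle treated cultures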; conditions: S. cerevisiae cln2 rad14 strain, hits give high values
Procedure, shortened: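 Relative to vehicle controls, growth inhibition of compound-treated cln2 rad14 yeast was recorded.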

[13] = NCI Yeast Anticancer Drug Screen. Data for the bub3 strain (AID 167); conditions: S. cerevisiae bub3 mutant strain, hits give high values
Procedure, shortened: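 Steps: expose the mutant yeast strain to compound; grow alongside vehicle-treated cultures; measure growth; express inhibition against the vehicle cultures.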

[14] = NCI Yeast Anticancer Drug Screen. Data for the wt2 strain (AID 169);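 note: 0% = growth of vehicle-treated yeast cultures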; conditions: S. cerevisiae wt2 strain growth inhibition, hits give high values
Procedure, shortened: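 Values express reduction in yeast growth under compound treatment, referenced to vehicle-treated cells.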

[15] = NCI Yeast Anticancer Drug Screen. Data for the mlh1 strain (AID 171);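 note: 0% = growth of vehicle-treated control cultures of the same strain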; conditions: S. cerevisiae mlh1 strain growth inhibition, hits give high values
Procedure, shortened: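 Steps: expose the defined-mutant yeast strain to compound; expose a parallel culture to vehicle; measure growth; express compound effect as inhibition relative to the vehicle culture.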

[16] = at 5.0 µM (retest, dose inferred, filed as 0.5)
[17] = at 50.0 µM (retest, dose inferred, filed as 5.0)

Measured: growth inhibition

Cc1cc(NCCCN(C)C)c2ccc3c(ccc4c(NCCCN(C)C)cc(C)nc43)c2n1
inactive: [1]; at 1.2 µM 3% | [1]; at 3.7 µM 10% | [1]; at 11.0 µM 7% | [1]; at 33.0 µM 8% | [1]; at 100.0 µM 46% | [2]; [16] 10% | [2]; at 50.0 µM 9.8% | [3]; at 1.2 µM 10% | [3]; at 3.7 µM 4% | [3]; at 11.0 µM 2% | [3]; at 33.0 µM -8% | [3]; at 100.0 µM 34%
active: [2]; [17] 85%

COc1ccc(/C=C2\S/C(=N/Nc3nc(-c4ccccc4)cs3)NC2=O)cc1OC
inactive: [4]; at 1.2 µM 50% | [5]; at 1.2 µM 29% | [5]; at 3.7 µM 63% | [7]; at 1.2 µM 59% | [7]; [16] -4% | [8]; [16] -8% | [9]; at 1.2 µM 20% | [9]; at 3.7 µM 45% | [10]; [16] -4% | [11]; at 1.2 µM 44% | [12]; [16] 11% | [14]; at 1.2 µM 22% | [15]; at 1.2 µM 13% | [1]; at 1.2 µM 32% | [2]; [16] 12% | [3]; at 1.2 µM 35%
active: [4]; at 3.7 µM 90% | [4]; at 11.0 µM 97% | [4]; at 33.0 µM 96% | [4]; at 100.0 µM 95% | [5]; at 11.0 µM 93% | [5]; at 33.0 µM 97% | [5]; at 100.0 µM 97% | [6]; at 1.2 µM 92% | [6]; at 3.7 µM 97% | [6]; at 11.0 µM 98% | [6]; at 33.0 µM 97% | [6]; at 100.0 µM 93% | [7]; at 3.7 µM 87% | [7]; at 11.0 µM 96% | [7]; at 33.0 µM 97% | [7]; [17] 93% | [7]; at 50.0 µM 95.2% | [7]; at 100.0 µM 93% | [8]; at 1.2 µM 82% | [8]; at 3.7 µM 88% | [8]; at 11.0 µM 96% | [8]; at 33.0 µM 97% | [8]; [17] 87% | [8]; at 50.0 µM 95.5% | [8]; at 100.0 µM 94% | [9]; at 11.0 µM 84% | [9]; at 33.0 µM 93% | [9]; at 100.0 µM 92% | [10]; [17] 90% | [10]; at 50.0 µM 95.7% | [11]; at 3.7 µM 79% | [11]; at 11.0 µM 96% | [11]; at 33.0 µM 98% | [11]; at 100.0 µM 97% | [12]; [17] 95% | [12]; at 50.0 µM 91% | [13]; at 1.2 µM 82% | [13]; at 3.7 µM 93% | [13]; [16] 94% | [13]; at 11.0 µM 97% | [13]; at 33.0 µM 97% | [13]; [17] 98% | [13]; at 50.0 µM 98.3% | [13]; at 100.0 µM 97% | [14]; at 3.7 µM 79% | [14]; at 11.0 µM 97% | [14]; at 33.0 µM 95% | [14]; at 100.0 µM 96% | [15]; at 3.7 µM 75% | [15]; at 11.0 µM 96% | [15]; at 33.0 µM 94% | [15]; at 100.0 µM 88% | [1]; at 3.7 µM 73% | [1]; at 11.0 µM 88% | [1]; at 33.0 µM 95% | [1]; at 100.0 µM 92% | [2]; [17] 97% | [2]; at 50.0 µM 98.5% | [3]; at 3.7 µM 83% | [3]; at 11.0 µM 97% | [3]; at 33.0 µM 96% | [3]; at 100.0 µM 90%

CNC(=O)OCc1c(COC(=O)NC)c(C)n(-c2ccc(Cl)c(Cl)c2)c1C
active: [4]; at 33.0 µM 97% | [4]; at 100.0 µM 99% | [6]; at 33.0 µM 98% | [6]; at 100.0 µM 99% | [7]; at 33.0 µM 97% | [7]; [17] 97% | [7]; at 50.0 µM 89.6% | [7]; at 100.0 µM 97% | [8]; at 33.0 µM 98% | [8]; [17] 98% | [8]; at 50.0 µM 90.8% | [8]; at 100.0 µM 99% | [9]; at 33.0 µM 98% | [9]; at 100.0 µM 98% | [10]; at 50.0 µM 89.5% | [11]; at 100.0 µM 94% | [12]; at 50.0 µM 84.5% | [13]; at 33.0 µM 97% | [13]; at 50.0 µM 87% | [13]; at 100.0 µM 98% | [14]; at 33.0 µM 91% | [14]; at 100.0 µM 97% | [15]; at 33.0 µM 97% | [15]; at 100.0 µM 97% | [1]; at 33.0 µM 97% | [1]; at 100.0 µM 98% | [2]; [17] 98% | [2]; at 50.0 µM 92.3% | [3]; at 33.0 µM 97% | [3]; at 100.0 µM 98%
inactive: [4]; at 1.2 µM -51% | [4]; at 3.7 µM -53% | [4]; at 11.0 µM -54% | [5]; at 1.2 µM -23% | [5]; at 3.7 µM -19% | [5]; at 11.0 µM -25% | [5]; at 33.0 µM -18% | [5]; at 100.0 µM 65% | [6]; at 1.2 µM -35% | [6]; at 3.7 µM -40% | [6]; at 11.0 µM -14% | [7]; at 1.2 µM -37% | [7]; at 3.7 µM -34% | [7]; [16] 25% | [7]; at 11.0 µM -16% | [8]; at 1.2 µM -27% | [8]; at 3.7 µM -22% | [8]; [16] 23% | [8]; at 11.0 µM -26% | [9]; at 1.2 µM -38% | [9]; at 3.7 µM -16% | [9]; at 11.0 µM 25% | [10]; [16] 5% | [10]; [17] 23% | [11]; at 1.2 µM -30% | [11]; at 3.7 µM -4% | [11]; at 11.0 µM -1% | [11]; at 33.0 µM 46% | [12]; [16] 7% | [12]; [17] -10% | [13]; at 1.2 µM -31% | [13]; at 3.7 µM -36% | [13]; [16] 8% | [13]; at 11.0 µM -21% | [13]; [17] 9% | [14]; at 1.2 µM -48% | [14]; at 3.7 µM -37% | [14]; at 11.0 µM -58% | [15]; at 1.2 µM -26% | [15]; at 3.7 µM -10% | [15]; at 11.0 µM 10% | [1]; at 1.2 µM 3% | [1]; at 3.7 µM -4% | [1]; at 11.0 µM 1% | [2]; [16] 39% | [3]; at 1.2 µM -32% | [3]; at 3.7 µM -33% | [3]; at 11.0 µM 1%
